Experimental findings from publication PMC4102417 are described below.

This test relates to murine 3T3 fibroblasts. Kind of test: primary screen, percent viability or growth; higher = less effect of the substance. How it is done: Similarly, for measuring the cytotoxicity concentration (CC50) for 3T3 fibroblast cells, cultures were incubated with drugs for 72 hours and developed using Alamar Blue (Alamar Biosciences Inc, Sacramento, CA) as previously described.
`C#C[C@]1(O)CC[C@H]2[C@@H]3CCC4=Cc5oncc5C[C@]4(C)[C@H]3CC[C@@]21C`: the “Mammalian (3T3) cell % growth at 10 uM” value is reported as 90.2%.
With `C=CC(C1=CC(=O)C=CC1=O)c1ccccc1` (centres unmarked), the “Mammalian (3T3) cell % growth at 10 uM” value is 97.5%.
On to `CCCCC(CC)CNC(=N)NC(=N)NCCCCCCNC(=N)NC(=N)NCC(CC)CCCC.Cl.Cl` (centres unmarked), for which the “Mammalian (3T3) cell % growth at 10 uM” value came out at 12.3%.
Next, `CC12C=CC(=O)C=C1CCC1C2CCC2(C)C(=O)CCC12` (centres unmarked): 72.1%.
Next, `CC(C)CCCC(C)C1CCC2C3CC(=O)C4CC(O)CCC4(C)C3CCC12C` (centres unmarked): 100%; `CC1OC(OC2C(OC3CCC4(C)C(CCC5(C)C4CC=C4C6CC(C)(C)CCC6(C(=O)O)CCC45C)C3(C)CO)OCC(O)C2O)C(O)C(O)C1O` (centres unmarked): 6.8%; `Oc1cc2c(cc1O)C1c3ccc(O)c(O)c3OCC1(O)C2` (centres unmarked): 100%.
As for `Clc1ccc(COC(Cn2ccnc2)c2ccc(Cl)cc2Cl)cc1` (centres unmarked), the “Mammalian (3T3) cell % growth at 10 uM” value was determined as 100%.
Under `CC(=O)OC1CC2C(C)(C)C(=O)CCC2(C)C2CCC3(C)C(c4ccoc4)OC(=O)C4OC43C12C` (centres unmarked) stands 81.4%.
Next, `O=C(/C=C/c1ccc(O)c(O)c1)OCCc1ccccc1`: 1.4%; `COc1c(C)c2c(c(O)c1C/C=C(\C)CCC(=O)O)C(=O)OC2`: 97.2%; `CC(C)COCC(CN(Cc1ccccc1)c1ccccc1)N1CCCC1.Cl` (centres unmarked): 89.6%.
As for `CCCCCC(=O)O[C@]1(C(C)=O)CC[C@H]2[C@@H]3CCC4=CC(=O)CC[C@]4(C)[C@H]3CC[C@@]21C`, the “Mammalian (3T3) cell % growth at 10 uM” value was 100%.
Under `CC(=O)Oc1ccc(/C=C/c2cc(OC(C)=O)cc(OC(C)=O)c2)cc1` stands 31.6%.
Under `Cc1ccc(C(=O)C(C)CN2CCCCC2)cc1` (centres unmarked) stands 0.2%.
Under `COc1ccc2c(c1)[nH]c1c(C)nccc12` stands 87.2%; under `CCCCCCCCCCCCCC(=O)O[C@@H]1[C@@H](C)[C@@]2(O)[C@@H](C=C(CO)C[C@]3(O)C(=O)C(C)=C[C@@H]23)[C@@H]2C(C)(C)[C@]12OC(C)=O`, 89.2%; under `COc1cc2c(cc1OC)C1C(=O)c3c(cc4c(c3O)C=CC(C)(C)O4)OC1CO2` (centres unmarked), 34.3%.
`C[C@@H]1[C@H](O)[C@@H](C)/C=C/C=C/C=C/C=C/C=C/C=C/C=C/[C@H](O[C@@H]2O[C@H](C)[C@@H](O)[C@H](N)[C@@H]2O)C[C@@H]2O[C@](O)(C[C@@H](O)C[C@@H](O)[C@H](O)CC[C@@H](O)C[C@@H](O)CC(=O)O[C@H]1C)C[C@H](O)[C@H]2C(=O)O`: the “Mammalian (3T3) cell % growth at 10 uM” value stood at 89.7%.
Next, `C1CCC(C(CC2CCCCN2)C2CCCCC2)CC1.O=C(O)/C=C\C(=O)O` (centres unmarked): -0.2%; `CCN(CC)CCOc1ccc2c(c1)C(=O)c1cc(OCCN(CC)CC)ccc1-2`: 89%; `O=c1[nH]c2ccccc2n1C1CCN(CCCC(c2ccc(F)cc2)c2ccc(F)cc2)CC1`: 8.1%.
Under `CC1OC(=O)C(C(C)C)NC(=O)C(C(C)C)OC(=O)C(C(C)C)NC(=O)C(C)OC(=O)C(C(C)C)NC(=O)C(C(C)C)OC(=O)C(C(C)C)NC(=O)C(C)OC(=O)C(C(C)C)NC(=O)C(C(C)C)OC(=O)C(C(C)C)NC1=O` (centres unmarked) stands 16.4%.
As to `CCOc1ccc(Cc2nccc3cc(OCC)c(OCC)cc23)cc1OCC`, the “Mammalian (3T3) cell % growth at 10 uM” value worked out at 95.1%.
Next, `COC1=CC(=O)C(O)=C/C1=C\C=C\c1ccccc1`: 0.8%; `CN1CCC(=C2c3ccccc3Sc3ccccc32)CC1`: 98.5%; `OCCN1CCN(CCCN2c3ccccc3Sc3ccc(C(F)(F)F)cc32)CC1`: 100%.
For `Cc1cc(/C=C/c2ccc3cc(N(C)C)ccc3[n+]2C)c(C)n1-c1ccccc1.O=C([O-])c1cc2ccccc2c(Cc2c(O)c(C(=O)O)cc3ccccc23)c1O`, the “Mammalian (3T3) cell % growth at 10 uM” value was determined as 50%.
Consider `CC1(C)C=CC(=O)C2(C)C1CC(=O)C1(C)C2CCC2(C)C(c3ccoc3)OC(=O)C3OC321` (centres unmarked), for which the “Mammalian (3T3) cell % growth at 10 uM” value amounted to 100%.
Regarding `CN1CCCC(n2nc(Cc3ccc(Cl)cc3)c3ccccc3c2=O)CC1.Cl` (centres unmarked), the “Mammalian (3T3) cell % growth at 10 uM” value came out at 95.1%.
With `COc1cc([C@@H]2c3cc4c(cc3[C@@H](O[C@@H]3O[C@@H]5CO[C@@H](c6cccs6)O[C@H]5[C@H](O)[C@H]3O)[C@H]3COC(=O)[C@H]23)OCO4)cc(OC)c1O`, the “Mammalian (3T3) cell % growth at 10 uM” value was found to be 50.4%.
Regarding `COc1ccc2cc3[n+](cc2c1OC)CCc1cc2c(cc1-3)OCO2`, the “Mammalian (3T3) cell % growth at 10 uM” value is 75.8%.
